Records with an inconclusive call do not appear. Some compounds were tested as several samples or in several runs, with calls that do not always agree. Active and inactive are the calls of the source. Calls follow the shape of the dose curve; as a rule, active = well fitted cell-killing curve with a large enough effect in the repeat runs; inconclusive = weak or mixed curves, or effect the other way; inactive = no such curve, though single readings can be large or run the other way.
Experiment: qHTS assay to identify small molecule antagonists of the sonic hedgehog signaling (Shh) pathway - cell viability counter screen (AID 1259367); also: nearly all actives have a fitted effect of over 55% in size
Conditions: NIH/3T3 Gli1-Luc viability, CellTiter-Fluor, 24 h; series mostly up to 42.5 µM; viability change, negative = cytotoxic: at the top concentration
Text: National Center for Advancing Translational Sciences [NCATS]
NIH Chemical Genomics Center [NCGC]
U.S. Environmental Protection Agency [EPA]
National Institutes of Environmental Health Sciences [NIEHS]
National Toxicology Program [NTP]
U.S. Food and Drug Administration [FDA]
The sonic hedgehog (Shh) pathway is essential for normal embryonic development. Dysregulation of the Shh pathway can cause severe developmental defects in organs. Therefore chemicals that interfere with the pathway are potential developmental toxicants. A cell line designated 3T3Gli1-Luc (DMB/OARSA/CFSAN/FDA, Laurel, MD), a NIH/3T3 derived clone containing stably integrated Gli1-Luc reporter is used to detect chemical interference of the Shh pathway, by changes in the expression of the firefly Luc gene under the control of the Gli1 transcriptional response element. This cell line was used to screen Tox21 libraries for identifying and prioritizing the potential developmental toxicants that interfere Shh pathway. Conditioned medium-stimulated mode was used to screen for chemicals inhibiting Shh signaling. The cytotoxicity of the compounds was tested in parallel by measuring the cell viability using CellTiter-Fluor assay system (Promega, Madison, WI) in the same wells.
Tox21 Assay Protocol Summary:
3T3 Gli1-Luc cells were dispensed at 2,000 per well in 5uL of culture medium into white solid bottom 1536-well plates (Greiner Bio-One, Monroe, NC) using a Multidrop Combi (Thermo Scientific, Waltham, MA) dispenser. The assay plates were incubated at 37 C and 5% CO2 for 4hr, and then 23nL of compounds dissolved in DMSO and positive control were transferred using a Pintool station (Wako, San Diego, CA). The compound transfer was followed by the addition of 1ul conditioned medium or assay buffer using two separate tips of Flying Reagent Dispenser (FRD, Aurora Discovery, San Diego, CA). The assay plates were incubated at 37C and 5% CO2 for 24hr. For viability read, after 23hr of compound treatment, 1uL of CellTiter-Fluor reagent (Promega Corporation, Madison, WI) was added to each well of the assay plates using Flying Reagent Dispenser (FRD, Aurora Discovery, San Diego, CA) and incubated the assay plates at 37C for 1hr. The fluorescence signal was quantified using a ViewLux plate reader (Perkin Elmer, Shelton, CT).
% is scaled to controls: 0 for no effect and ±100 for the full control effect; potency is read from the fitted curve at half-maximal effect.

Row | SMILES | viability change, negative = cytotoxic | Potency
1 | Cc1ccc2oc(CN(Cc3ccccc3)C(=O)Nc3c(F)cc(F)cc3F)c(-c3ccc(Cl)cc3)c2c1 | 1.69% [at 92.4 µM] (inactive) | –
2 | Cc1nc(-c2ccc3c(c2)CCN(CCC2CCC(NC(=O)/C=C/c4ccc(F)cc4)CC2)CC3)no1 (stereo not given) | 7.63% (inactive) | –
3 | CC(C)C(C)(C)C(C)(C)C(C)(C)S | 7.48% [at 92.4 µM] (inactive) | –
4 | CC(C)OC(=O)c1cc2c(OCC(O)CNC(C)(C)C)cccc2[nH]1 (stereo not given) | -21.1% (inactive) | –
5 | CCCCN(CCCC)C(=O)N(CCCC)CCCC | 0.907% [at 92.4 µM] (inactive) | –
6 | CNc1ccc(O)cc1 | – | 15.3 µM (active)
7 | Cc1c(C)c2c(c(C)c1OC(=O)CCC(=O)O)CC[C@@](C)(CCC[C@H](C)CCC[C@H](C)CCCC(C)C)O2 | 3.8% [at 92.4 µM] (inactive) | –
8 | O=C(OC[C@H]1O[C@@H](OC(=O)c2cc(O)c(O)c(OC(=O)c3cc(O)c(O)c(O)c3)c2)[C@H](OC(=O)c2cc(O)c(O)c(OC(=O)c3cc(O)c(O)c(O)c3)c2)[C@@H](OC(=O)c2cc(O)c(O)c(OC(=O)c3cc(O)c(O)c(O)c3)c2)[C@@H]1OC(=O)c1cc(O)c(O)c(OC(=O)c2cc(O)c(O)c(O)c2)c1)c1cc(O)c(O)c(OC(=O)c2cc(O)c(O)c(O)c2)c1 | – | 6.57 µM (active)
9 | CCCCCCCCOc1ccccc1C(=O)Nc1ccc(C(=O)OCC[N+](C)(CC)CC)cc1 | 9.93% (inactive) | –
10 | CCN(CC)CCNC(=O)c1c(C)[nH]c(/C=C2\C(=O)Nc3ccc(F)cc32)c1C | – | 13.3 µM (active)
11 | Cc1ccc(O)c(C(C)(C)C)c1 | -22.4% [at 92.4 µM] (inactive) | –
12 | CCN(CC)CCCC(C)Nc1c2ccc(Cl)cc2nc2ccc(OC)cc12 (stereo not given) | -0.469% (inactive) | –
13 | O=[N+]([O-])c1cc(Cl)c(Cl)c(Cl)c1Cl | -8.09% [at 92.4 µM] (inactive) | –
14 | CN(C/C=C/C#CC(C)(C)C)Cc1cccc2ccccc12 | 11% (inactive) | –
15 | NC(=O)C1(N2CCCCC2)CCN(CCCN2c3ccccc3CCc3ccc(Cl)cc32)CC1 | – | 29.8 µM (active)
16 | CC(=O)S[C@@H]1CC2=CC(=O)CC[C@]2(C)[C@H]2CC[C@@]3(C)[C@@H](CC[C@@]34CCC(=O)O4)[C@H]12 | -15.5% [at 92.4 µM] (inactive) | –
17 | CCCCCCCC(=O)[O-].CCCCCCCC(=O)[O-].[Zn+2] | 0.738% (inactive) | –
18 | CN(C)[C@@H]1C(=O)C(C(N)=O)=C(O)[C@@]2(O)C(=O)C3=C(O)c4c(O)cccc4C[C@H]3C[C@@H]12 | -1.05% (inactive) | –
19 | C/C(=C(/OCCOc1ccc(Cl)cc1)c1ccc(Cl)cc1Cl)n1ccnc1 | 4.65% (inactive) | –
20 | CSc1ccc(/C=C2/C(C)=C(CC(=O)O)c3cc(F)ccc32)cc1 | -15% (inactive) | –

Row | SMILES | viability change, negative = cytotoxic | Potency
21 | Cc1cc(CCN2CCN(c3nsc4ccccc34)CC2)cc2c1NC(=O)CC2(C)C | – | 19.3 µM (active)
22 | NNc1nc(-c2ccccc2)cs1 | -17.5% [at 92.4 µM] (inactive) | –
23 | O=S1(=O)CC(Cl)(Cl)C(Cl)(Cl)C1 | – | 2.17 µM (active)
24 | CCCCC(CC)COP(=O)(O)OCC(CC)CCCC (stereo not given) | -12.2% [at 92.4 µM] (inactive) | –
25 | CC(C)(C)CC(C)(C)c1ccc(OCCOCC[N+](C)(C)Cc2ccccc2)cc1 | – | 61.1 µM (active) and inactive
26 | COc1cc(-c2ccc(N=C=O)c(OC)c2)ccc1N=C=O | -4.18% (inactive) | –
27 | CNC(=O)c1ccccc1 | 1.37% [at 92.4 µM] (inactive) | –
28 | Cc1cc(O)c(C(C)(C)C)cc1Sc1cc(C(C)(C)C)c(O)cc1C | – | 19.3 µM (active)
29 | Nc1c(Cl)cc(Cl)cc1Cl | 1.02% [at 92.4 µM] (inactive) | –
30 | CCCCC(CC)CN=C(N)NC(N)=NCCCCCCN=C(N)NC(N)=NCC(CC)CCCC (stereo not given) | – | 21.1 µM (active)
31 | CN(C)c1ccc(C2(c3ccc(N(C)C)cc3)OC(=O)c3cc(N(C)C)ccc32)cc1 | 10% [at 92.4 µM] (inactive) | –
32 | CCCCCCCCCOC(=O)c1ccc(O)cc1 | 1.92% [at 92.4 µM] (inactive) | –
33 | Cc1cccc2c1cc1ccc3cccc4ccc2c1c34 | 2.2% [at 92.4 µM] (inactive) | –
34 | CCCCCCCCCCCCCCCCCC[N+](C)(C)Cc1ccccc1 | – | 30.9 µM (active)
35 | CC[C@H](c1ccc(O)cc1)[C@@H](CC)c1ccc(O)cc1 | – | 48.6 µM (active) and inactive
36 | CCCCC(CC)COC(=O)c1ccccc1C(=O)O (stereo not given) | -21.2% [at 92.4 µM] (inactive) | –
37 | Cc1onc(-c2ccccc2Cl)c1C(=O)N[C@@H]1C(=O)N2[C@@H]1SC(C)(C)[C@@H]2C(=O)O | 1.58% (inactive) | –
38 | Cc1[nH]nc2c1N=C(c1ccccc1Cl)c1cc([N+](=O)[O-])ccc1N2 | – | 8.63 µM (active)
39 | CCOC(=O)/C=C(C)/C=C/C=C(C)/C=C/c1c(C)cc(OC)c(C)c1C | -0.536% (inactive) | –
40 | Clc1ccc2cc3ccccc3cc2c1 | 1.11% [at 92.4 µM] (inactive) | –
